From PubChem BioAssay (NCATS) come the findings set out here.

Assay [1] in a line: S16 Schwann cell viability assay (CellTiter-Glo assay) (AID 624031).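 Also: cellular ATP luminescence as a viability measure; nearly all actives have a fitted effect of over 70% in size.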 The procedure, abridged: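 Native S16 rat Schwann cells, 500-750 cells/well in DMEM with 10% FBS, dosed with compound after overnight culture and incubated 24h at 37 degree Celsius/5% CO2. Viability by CellTiter-Glo luminescence; % activity normalized to no-cell wells and DMSO-treated cells.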
A general note: In ATP-based viability assays light output follows the ATP content of the culture.

The subject of the next assay is 3D7. The assay is described as follows: qHTS profiling for inhibitors of Plasmodium falciparum proliferation (AID 504749). Also: nearly all actives have a fitted effect of over 60% in size. Also: potency is read from the fitted curve at half-maximal effect. The following applies: P. falciparum in erythrocytes, SYBR Green DNA, 72 h; series mostly up to 28.7 µM. The procedure, abridged: (§1)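 SYBR Green fluorescence (ex 485 nm, em 535 nm) reports parasite DNA after 72 h compound exposure of infected red cells at 0.3% parasitemia, 2.5% hematocrit; signal normalized to 0.29 uM artemisinin and vehicle wells.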

The next assay has as its system 7G8. The assay is described as above. The following applies: P. falciparum in erythrocytes, SYBR Green DNA, 72 h; series mostly up to 28.7 µM. In short, it runs like this:
as §1

The subject of another assay is CP191. The assay is described as above. The following applies: P. falciparum in erythrocytes, SYBR Green DNA, 72 h; series mostly up to 28.7 µM. In short, it runs like this:
as §1

The subject of a further assay is CP266. Described as above. The following applies: P. falciparum in erythrocytes, SYBR Green DNA, 72 h; series mostly up to 28.7 µM. The procedure, abridged:
as §1

For another assay, the system named is CP291. Described as above. The following applies: P. falciparum in erythrocytes, SYBR Green DNA, 72 h; series mostly up to 28.7 µM. The procedure, abridged:
as §1

A further assay deals with ATS95. Described as above. The following applies: P. falciparum in erythrocytes, SYBR Green DNA, 72 h; series mostly up to 28.7 µM. The procedure, abridged: as §1
The test system of the next assay is CP215. The assay is described as above. The following applies: P. falciparum in erythrocytes, SYBR Green DNA, 72 h; series mostly up to 28.7 µM. In short, it runs like this: as §1
A further assay concerns CP247. Described as above. The following applies: P. falciparum in erythrocytes, SYBR Green DNA, 72 h; series mostly up to 28.7 µM. The procedure, abridged: as §1
A further assay has as its system CP260. The description is as above. The following applies: P. falciparum in erythrocytes, SYBR Green DNA, 72 h; series mostly up to 28.7 µM. The procedure, abridged: as §1
The subject of another assay is CP335. Described as above. The following applies: P. falciparum in erythrocytes, SYBR Green DNA, 72 h; series mostly up to 28.7 µM. In short, it runs like this:
as §1

A further assay relates to DIV17. The assay is described as above. The following applies: P. falciparum in erythrocytes, SYBR Green DNA, 72 h; series mostly up to 28.7 µM. In short, it runs like this: as §1
In another assay the test system is DIV30. The assay is described as above. The following applies: P. falciparum in erythrocytes, SYBR Green DNA, 72 h; series mostly up to 28.7 µM. In short, it runs like this:
as §1

The subject of another assay is P93_24. The assay is described as above. The following applies: P. falciparum in erythrocytes, SYBR Green DNA, 72 h; series mostly up to 28.7 µM. The procedure, abridged: as §1
For a further assay, the system named is P94_40. Described as above. The following applies: P. falciparum in erythrocytes, SYBR Green DNA, 72 h; series mostly up to 28.7 µM. In short, it runs like this:
as §1

A further assay relates to PAD. Described as above. The following applies: P. falciparum in erythrocytes, SYBR Green DNA, 72 h; series mostly up to 28.7 µM. In short, it runs like this:
as §1

The next assay has as its system PC26. The description is as above. The following applies: P. falciparum in erythrocytes, SYBR Green DNA, 72 h; series mostly up to 28.7 µM. The procedure, abridged:
as §1

The subject of another assay is SC27B. The assay is described as above. The following applies: P. falciparum in erythrocytes, SYBR Green DNA, 72 h; series mostly up to 28.7 µM. The procedure, abridged: as §1
Another assay deals with TAB113. Described as above. The following applies: P. falciparum in erythrocytes, SYBR Green DNA, 72 h; series mostly up to 28.7 µM. In short, it runs like this:
as §1

The test system of another assay is TAB165. The description is as above. The following applies: P. falciparum in erythrocytes, SYBR Green DNA, 72 h; series mostly up to 28.7 µM. The procedure, abridged:
as §1

Inconclusive results are not listed. Active and inactive are the calls of the source. Calls follow the shape of the dose curve; as a rule, active = well fitted curve in the direction sought with a large enough effect; inconclusive = small, poorly fitted or top-dose-only effect, or another doubt; inactive = no such curve, though single readings can be large; an effect the other way counts as inactive or inconclusive.

As to `CC1=C[C@@H](O)CC(C)(C)[C@@H]1/C=C/C(C)=C/C=C/C(C)=C/C=C/C=C(C)/C=C/C=C(C)/C=C/C1=C(C)C[C@H](O)CC1(C)C`, the Potency entry (in [1]; with CP191; with CP266; with CP291) was “inactive” throughout. In addition, the Potency in the assay on 3D7 and in the assay with 7G8 was 10 µM (active) each time.

For the compound `C=C(CC[C@@H](C)[C@H]1CCC2[C@]1(C)CC[C@]13C[C@@]14CCC(OC(=O)/C=C/c1ccc(O)c(OC)c1)C(C)(C)[C@@H]4CC[C@@]23C)C(C)C` (some centres undefined), the Potency entry (in [1]; in the assay with 3D7; with ATS95; in the assay on CP191; with CP215; with CP247) was “inactive” each time. Further, the Potency entry with CP260, in the assay with CP266, in the assay on CP291, in the assay with CP335, in the assay with DIV17 and in the assay with DIV30 was “inactive” in each case. Besides, the Potency entry in the assay with P93_24, with P94_40, with PAD, with PC26, in the assay on SC27B and with TAB113 was “inactive” each time. The Potency result in the assay with TAB165 was “inactive”.

Consider `C[C@]12CCC(=O)C=C1[C@@H]1C[C@H]1[C@H]1[C@@H]3[C@@H]4C[C@H]4[C@@]4(CCC(=O)O4)[C@@]3(C)CC[C@@H]12`, for which the Potency result (in [1]; in the assay with ATS95; with CP191; in the assay with CP247; with CP260; with CP266) was “inactive” each time. Further, the Potency entry in the assay on CP291, in the assay with CP335, in the assay with DIV17, in the assay with P93_24, with P94_40 and with PC26 was “inactive” each time. For the same compound, the Potency entry in the assay with SC27B, in the assay with TAB113 and in the assay on TAB165 was “inactive” throughout.

For `CN(C)CC[C@@](O)(c1ccccc1)c1ccccc1Cl`, the Potency is 3.55 µM (active) in the assay on 7G8; 11.2 µM (active) in the assay with ATS95; 10 µM (active) in the assay with CP260; 7.57 µM (active) with CP335; 6.75 µM (active) in the assay on DIV17; 10.7 µM (active) in the assay on DIV30. Moreover, the Potency in the assay with P93_24 is 5.62 µM (active); with P94_40 it was 6.31 µM (active); in the assay on PAD it was 11.2 µM (active); with PC26 it was 7.57 µM (active); in the assay with SC27B it was 5.62 µM (active); in the assay on TAB113, 11.2 µM (active). In addition, the Potency with TAB165 was 6.31 µM (active).

As to `C/C(=C(/CCOC(=O)C(C)C)SS/C(CCOC(=O)C(C)C)=C(\C)N(C=O)Cc1cnc(C)nc1N)N(C=O)Cc1cnc(C)nc1N`, the Potency entry with 3D7, in the assay on 7G8, in the assay with ATS95, in the assay with CP215, with CP247 and in the assay with CP260 was “inactive” throughout. In addition, the Potency result in the assay with CP266, in the assay with CP291, with CP335, in the assay with DIV17, in the assay with DIV30 and in the assay on P93_24 was “inactive” each time. Also, the Potency entry in the assay with P94_40, in the assay on PAD, in the assay on PC26, in the assay on SC27B, in the assay with TAB113 and in the assay on TAB165 was “inactive” in each case.

As to `CC1CN(c2c(F)c(N)c3c(=O)c(C(=O)O)cn(C4CC4)c3c2F)CC(C)N1` (centres undefined), the Potency entry (in [1]; in the assay on 3D7; in the assay on ATS95; in the assay on CP191; in the assay with CP215; with CP247) was “inactive” in each case. Besides, the Potency result in the assay on CP266, in the assay with CP291, in the assay with DIV17, with DIV30, in the assay on P93_24 and in the assay with P94_40 was “inactive” in each case. For the same compound, the Potency entry with PAD, with PC26, in the assay with SC27B, in the assay with TAB113 and with TAB165 was “inactive” throughout.

`CC1(C)SC2[C@@H](N=CN3CCCCCC3)C(=O)N2[C@H]1C(=O)O` (some centres undefined): the Potency entry (in assay [1]; with 3D7; with ATS95; in the assay with CP191; in the assay with CP247; with CP260) was “inactive” in each case. Moreover, the Potency entry in the assay with CP266, in the assay on CP291, in the assay on CP335, in the assay with DIV17, in the assay on DIV30 and in the assay with P93_24 was “inactive” each time. For the same compound, the Potency result in the assay with PC26 and in the assay with SC27B was “inactive” throughout.

For `O=C(O)C[CH2][Ge](=[O])[O][Ge](=[O])[CH2]CC(=O)O`, the Potency result (in assay [1]; with 7G8; in the assay with ATS95; in the assay with CP191; with CP215; in the assay with CP247) was “inactive” throughout. Moreover, the Potency result in the assay on CP260, in the assay on CP266, with CP291, in the assay on CP335, in the assay on DIV17 and in the assay on DIV30 was “inactive” in each case. Further, the Potency result in the assay with P93_24, in the assay on P94_40, with PAD, in the assay on PC26, with SC27B and in the assay with TAB113 was “inactive” each time. The Potency entry with TAB165 was “inactive”.

Regarding `Cc1c(C)c2c(c(C)c1O)CCC(C)(CCCC(C)CCCC(C)CCCC(C)C)O2` (centres undefined), the Potency entry (in assay [1]; in the assay on 3D7; in the assay on ATS95; with CP191; in the assay on CP215; in the assay with CP247) was “inactive” throughout. For the same compound, the Potency entry with CP260, in the assay on CP266, in the assay on CP291, with CP335, in the assay with DIV17 and with DIV30 was “inactive” throughout. Besides, the Potency result in the assay with P93_24, in the assay on P94_40, in the assay on PAD, in the assay on PC26, with SC27B and in the assay on TAB113 was “inactive” throughout. Besides, the Potency entry in the assay on TAB165 is “inactive”.

As for `COC(=O)C1C2CC3c4[nH]c5cc(OC)ccc5c4CCN3CC2CC(OC)C1OC` (centres undefined), the Potency result in the assay with 3D7, in the assay with ATS95, in the assay on CP191, in the assay on CP215, in the assay with CP247 and in the assay with CP260 was “inactive” in each case. The Potency result in the assay with CP266, in the assay on CP291, in the assay on CP335, in the assay with P93_24, in the assay on P94_40 and with PAD was “inactive” throughout. The Potency entry with PC26, in the assay with SC27B, with TAB113 and with TAB165 was “inactive” throughout.

`CC1CCC(O)C/C1=C\C=C1/CCCC2(C)C1CCC2C(C)/C=C/C(C)C(C)C` (centres undefined): the Potency entry in the assay with ATS95, in the assay with CP191, in the assay on CP215, in the assay with CP260, in the assay on CP266 and in the assay with CP291 was “inactive” throughout. Moreover, the Potency entry in the assay on SC27B, in the assay with TAB113 and with TAB165 was “inactive” in each case.

For `O=C1Oc2ccccc2C(=O)C1C(CC(O)c1ccc(-c2ccc(Br)cc2)cc1)c1ccccc1` (centres undefined), the Potency entry (in [1]; in the assay with 3D7; with ATS95; with CP191; in the assay with CP215; in the assay on CP260) was “inactive” each time. In addition, the Potency entry with CP266, in the assay on CP291, with DIV30, in the assay with P94_40, with PC26 and with SC27B was “inactive” each time. Also, the Potency entry with TAB113 and in the assay with TAB165 was “inactive” in each case. In addition, in the assay on 7G8, the Potency is 12.6 µM (active).

On to `C#C[C@@]1(O)CC[C@@H]2[C@H]3CCC4=C/C(=N\O)CC[C@H]4[C@@H]3CC[C@]21CC`, for which the Potency entry (in assay [1]; in the assay with 3D7; with ATS95; in the assay on CP191; in the assay with CP215; in the assay on CP247) was “inactive” throughout. The Potency entry in the assay on CP260, in the assay on CP266, in the assay on CP291, in the assay with CP335, in the assay on DIV17 and in the assay with DIV30 was “inactive” throughout. The Potency entry in the assay on P93_24, in the assay on P94_40, in the assay on PAD, in the assay with PC26, in the assay with SC27B and in the assay with TAB113 was “inactive” each time. For the same compound, the Potency entry in the assay on TAB165 was “inactive”.
